Measured values from PubChem BioAssay (Tox21).
Inconclusive results are not listed. Active and inactive are the calls of the source. Unless noted, the call rests on the fitted dose curve; in most records, active means well fitted curve in the direction sought with a large enough effect in the repeat runs; inconclusive means weak or mixed curves; inactive means no such curve, though single readings can be large; an effect the other way counts as inactive or inconclusive.

Tests used:
[1] = molecular target: Estrogen receptor beta (Homo sapiens) (UniProt Q92731); test: qHTS assay to identify small molecule agonists of the estrogen receptor beta (ER-beta) signaling pathway (AID 1259377; active means well fitted activation curve with a large enough effect in the signal ratio in the repeat runs, not every such curve was filed as active; the % refers to the signal ratio)
Sequence of Estrogen receptor beta (Homo sapiens) (Q92731 whole entry, looked up): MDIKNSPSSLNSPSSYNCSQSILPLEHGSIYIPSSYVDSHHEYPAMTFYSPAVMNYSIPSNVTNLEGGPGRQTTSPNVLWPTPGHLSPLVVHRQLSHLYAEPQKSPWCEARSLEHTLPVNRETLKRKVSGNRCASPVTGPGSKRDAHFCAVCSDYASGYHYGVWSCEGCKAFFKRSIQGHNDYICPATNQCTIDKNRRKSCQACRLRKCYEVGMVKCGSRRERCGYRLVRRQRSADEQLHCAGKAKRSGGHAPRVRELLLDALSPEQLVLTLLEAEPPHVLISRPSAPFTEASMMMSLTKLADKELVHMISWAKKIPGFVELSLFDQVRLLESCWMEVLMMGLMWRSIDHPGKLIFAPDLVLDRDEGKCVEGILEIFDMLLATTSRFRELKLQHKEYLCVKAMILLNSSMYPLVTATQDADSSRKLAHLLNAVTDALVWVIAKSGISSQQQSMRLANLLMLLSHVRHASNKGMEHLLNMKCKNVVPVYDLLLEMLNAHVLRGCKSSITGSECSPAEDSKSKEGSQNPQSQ
Summary of the method: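 HEK293T ER-beta-UAS-bla; 2% charcoal-stripped FBS; cells pre-incubated 6 hr, compound 16 hr, 37C/5% CO2; LiveBLAzer B/G FRET substrate 2 h RT; fluorescence intensity read.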

[2] = molecular target: Estrogen receptor beta (Homo sapiens) (UniProt Q92731); test: qHTS assay to identify small molecule antagonists of the estrogen receptor beta (ER-beta) signaling pathway (AID 1259378; active means well fitted inhibition curve with a large enough effect in the signal ratio in the repeat runs, not every such curve was filed as active; the % refers to the signal ratio)
Summary of the method: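 ER-beta-UAS-bla HEK293T (GripTite) cells in 2% charcoal-stripped FBS medium were preincubated 6 hr at 37C, dosed with compound, then stimulated with 1 nM E2 (final) for 16 hr; beta-lactamase reporter read by B/G FRET fluorescence after 2 hr substrate loading.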

[3] = qHTS assay to identify small molecule agonists of the androgen receptor (AR) signaling pathway in the presence of an antagonist - cell viability counter screen (AID 1259379); further: series mostly up to about 92 µM; nearly all actives have a fitted effect of over 25% in size
Summary of the method: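 MDA-kb2 human breast carcinoma cells (stable MMTV-luciferase, AR/GR responsive) were seeded 3,000 cells/well, pre-incubated 5 hr at 37C without CO2, then given 3.0uM nilutamide and compounds at 15 concentrations for 16 hr. Viability was read by CellTiter-Fluor fluorescence.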

[4] = qHTS assay to identify small molecule agonists of the estrogen receptor beta (ER-beta) signaling pathway - cell viability counter screen (AID 1259380); further: nearly all actives have a fitted effect of over 30% in size
Summary of the method: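 ER-beta-UAS-bla HEK293T cells in medium with 2% charcoal-stripped FBS were preincubated 6 hr at 37C, dosed with compound in DMSO for 16 hr, then after the bla read, CellTiter-Glo was added for 30 min at room temperature; luminescence recorded.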

[5] = qHTS assay to identify small molecule agonists or antagonists of the thyroid stimulating hormone receptor (TSHR) signaling pathway - wild type cell line counter screen (AID 1259384; calls by dose curve)
Summary of the method: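 Wild-type HEK293 cells were plated 18 h at 37 C/5% CO2, pin-dosed with compound plus Ro20-1724 medium, held 30 min at room temperature, then given cAMP-d2 and anti-cAMP-cryptate; fluorescence was read after 1 h. Fifteen concentrations, triplicate.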

[6] = qHTS assay to identify small molecule agonists of the estrogen receptor alpha (ER-alpha) signaling pathway in the presence of an antagonist - cell viability counter screen (AID 1259386);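 further: series mostly up to about 92 µM; cells exposed to compounds for 22 h at 37 °C before the viability read; nearly all actives have a fitted effect of over 30% in size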
Summary of the method: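 VM7Luc4E2 cells (endogenous full-length ER-alpha, 4×ERE-luciferase) were held 5 days in phenol red-free medium with 10% charcoal-stripped FBS, plated, then given 10.0nM ICI-182,780 and compounds at 15 concentrations for 22hr at 37C; viability read by CellTiter-Fluor fluorescence.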

[7] = molecular target: Progesterone receptor (Homo sapiens) (UniProt P06401); test: qHTS assay to identify small molecule agonists of the progesterone receptor (PR) signaling pathway (AID 1346784; calls by dose curve; further: nearly all actives have a fitted effect of over 30% in size)
Sequence of Progesterone receptor (Homo sapiens) (P06401 whole entry, looked up): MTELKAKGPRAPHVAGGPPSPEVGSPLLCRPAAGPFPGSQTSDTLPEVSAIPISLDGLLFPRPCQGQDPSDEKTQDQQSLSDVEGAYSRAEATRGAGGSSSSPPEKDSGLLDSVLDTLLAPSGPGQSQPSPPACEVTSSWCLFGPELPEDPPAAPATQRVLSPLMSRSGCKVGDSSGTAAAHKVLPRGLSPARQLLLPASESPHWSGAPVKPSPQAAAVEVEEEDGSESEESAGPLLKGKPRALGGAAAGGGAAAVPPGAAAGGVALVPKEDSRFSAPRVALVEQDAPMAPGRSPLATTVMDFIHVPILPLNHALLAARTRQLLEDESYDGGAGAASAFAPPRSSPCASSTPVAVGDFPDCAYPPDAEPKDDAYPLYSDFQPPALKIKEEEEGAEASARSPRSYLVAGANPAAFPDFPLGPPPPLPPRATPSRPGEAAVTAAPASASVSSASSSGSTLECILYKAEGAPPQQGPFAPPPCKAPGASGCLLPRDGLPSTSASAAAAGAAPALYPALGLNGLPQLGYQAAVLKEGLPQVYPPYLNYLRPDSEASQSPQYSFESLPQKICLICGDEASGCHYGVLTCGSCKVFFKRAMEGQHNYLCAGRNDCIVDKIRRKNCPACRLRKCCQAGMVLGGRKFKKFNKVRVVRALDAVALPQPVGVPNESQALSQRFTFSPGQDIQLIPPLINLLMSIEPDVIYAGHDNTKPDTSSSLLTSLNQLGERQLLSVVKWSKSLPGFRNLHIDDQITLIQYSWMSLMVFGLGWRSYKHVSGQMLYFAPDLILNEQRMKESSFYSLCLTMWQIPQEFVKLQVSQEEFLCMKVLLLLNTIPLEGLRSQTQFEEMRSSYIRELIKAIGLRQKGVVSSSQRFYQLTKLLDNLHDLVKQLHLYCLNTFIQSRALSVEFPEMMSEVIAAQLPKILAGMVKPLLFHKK
Summary of the method: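 Beta-lactamase reporter read-out: after 16 hr compound treatment at 37C and a further 2 hr at room temperature with LiveBLAzer B/G FRET substrate, fluorescence was measured in PR-UAS-bla HEK 293T cells grown in 2% charcoal-stripped serum.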

[8] = molecular target: Progesterone receptor (Homo sapiens) (UniProt P06401); test: qHTS assay to identify small molecule antagonists of the progesterone receptor (PR) signaling pathway (AID 1346795; active means well fitted inhibition curve with a large enough effect in the signal ratio in the repeat runs, not every such curve was filed as active; the % refers to the signal ratio)
Summary of the method: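 Read-out is fluorescence from the LiveBLAzer B/G FRET substrate, cleaved by a UAS-controlled beta-lactamase in PR-UAS-bla HEK293T cells after 16 hr exposure to compound plus 1 nM promegestone (final), followed by 2 hr at room temperature.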

[9] = qHTS assay to identify small molecule antagonists of the progesterone receptor (PR) signaling pathway - cell viability counter screen (AID 1346798);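 further: HEK293T PR-UAS-bla cells stimulated with the agonist R5020; series mostly up to about 92 µM; nearly all actives have a fitted effect of over 50% in size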
Summary of the method: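 HEK293T PR-UAS-bla, 2% charcoal-stripped FBS; 4 hr pre-plate; cpd + R5020, 16 h 37C; LiveBLAzer read first; then CellTiter-Glo 30 min RT, luminescence.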

[10] = qHTS assay to identify small molecule agonists of the progesterone receptor (PR) signaling pathway - cell viability counter screen (AID 1346799; calls by dose curve; further: nearly all actives have a fitted effect of over 45% in size)
Summary of the method: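 Luminescence from CellTiter-Glo, added after the beta-lactamase FRET read in the same wells, gave cytotoxicity in PR-UAS-bla HEK293T cells treated with compounds for 16 hr at 37C.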

[11] = qHTS assay to identify small molecule antagonists of the TGF-beta/Smad signaling pathway - cell viability counter screen (AID 1346824); further: nearly all actives have a fitted effect of over 50% in size
Summary of the method: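 SBE-bla HEK 293T cells were plated overnight at 37 C, then given compounds in DMSO plus TGF-beta1 (added as 0.25 ng/mL solution) for 5 hr. After the bla read, CellTiter-Glo was added to the same wells and luminescence read after 30 min at room temperature.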

[12] = Human pregnane X receptor (PXR) small molecule agonists, qHTS cell viability counter screen (AID 1346977); further: nearly all actives have a fitted effect of over 50% in size; further: potency means the concentration at half of the fitted maximal effect
Summary of the method: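 PXR-Luc HepG2, 2,000 cells/well, 5% charcoal-stripped FBS; 5hr settle; cpd 24hr, 37C/5% CO2; CellTiter-Fluor at 23hr, read 1hr later (fluorescence).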

[13] = qHTS assay to identify small molecule antagonists of the estrogen receptor beta (ER-beta) signaling pathway - cell viability counter screen (AID 1259382); further: series mostly up to about 92 µM; nearly all actives have a fitted effect of over 55% in size
Summary of the method: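 ER-beta-UAS-bla HEK293T cells (2,000/well, 2% charcoal-stripped FBS) were pre-incubated 6 hr at 37C, then given compound plus 1nM final 17-beta-estradiol for 16 hr. Viability was read in the same wells by CellTiter-Glo luminescence after 30 min at room temperature.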

[14] = molecular target: Thyrotropin receptor (Homo sapiens) (UniProt P16473); test: qHTS assay to identify small molecule antagonists of the thyroid stimulating hormone receptor (TSHR) signaling pathway (AID 1259385; calls by dose curve; further: nearly all actives have a fitted effect of over 20% in size)
Sequence of Thyrotropin receptor (Homo sapiens) (P16473 whole entry, looked up): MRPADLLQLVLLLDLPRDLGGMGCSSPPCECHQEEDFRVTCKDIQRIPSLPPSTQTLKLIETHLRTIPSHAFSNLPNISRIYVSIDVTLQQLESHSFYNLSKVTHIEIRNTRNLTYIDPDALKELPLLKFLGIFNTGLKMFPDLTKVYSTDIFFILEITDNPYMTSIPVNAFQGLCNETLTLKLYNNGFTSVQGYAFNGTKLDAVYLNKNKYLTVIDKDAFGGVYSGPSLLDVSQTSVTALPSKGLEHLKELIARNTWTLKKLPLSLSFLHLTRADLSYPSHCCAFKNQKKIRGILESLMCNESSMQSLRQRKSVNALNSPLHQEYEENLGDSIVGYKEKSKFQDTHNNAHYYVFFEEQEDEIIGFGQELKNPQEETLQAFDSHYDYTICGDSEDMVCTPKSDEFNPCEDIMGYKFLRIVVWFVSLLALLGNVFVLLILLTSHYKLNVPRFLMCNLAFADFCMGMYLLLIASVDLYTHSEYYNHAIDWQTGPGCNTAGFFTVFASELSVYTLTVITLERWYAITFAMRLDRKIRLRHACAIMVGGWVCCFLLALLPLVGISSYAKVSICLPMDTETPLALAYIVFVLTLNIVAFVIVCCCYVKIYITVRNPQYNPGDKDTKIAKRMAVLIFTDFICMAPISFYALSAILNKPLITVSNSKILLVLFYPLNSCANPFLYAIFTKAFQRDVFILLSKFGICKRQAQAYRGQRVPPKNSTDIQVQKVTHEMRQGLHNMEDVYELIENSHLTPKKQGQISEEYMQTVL
Summary of the method: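 TSHR-HEK293 cells were plated and held 18 h at 37C/5% CO2, then given compound plus Ro20-1724 and stimulated with TSH at 1.5 ng/mL final. After 30 min at room temperature, cAMP was detected with cAMP-d2/anti-cAMP-cryptate (1 h) by fluorescence.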

[15] = qHTS assay to identify small molecule agonists of the TGF-beta/Smad signaling pathway (AID 1346859; active means well fitted activation curve with a large enough effect in the signal ratio in the repeat runs, not every such curve was filed as active; the % refers to the signal ratio; further: series mostly up to about 77 µM)
Summary of the method: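 SBE-bla HEK 293T, 4,000 cells/well, plated o/n; cpd in DMSO, 5 hr, 37 C/5% CO2; B/G FRET substrate 2 hr RT; ex 405, em 460/530 nm.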

[16] = molecular target: Thyrotropin-releasing hormone receptor (Homo sapiens) (UniProt P34981); test: qHTS assay to identify small molecule antagonists of the thyrotropin-releasing hormone receptor (TRHR) signaling pathway (AID 1346877; active means well fitted inhibition curve with a large enough effect in the repeat runs, not every such curve was filed as active; further: series mostly up to about 51 µM)
Sequence of Thyrotropin-releasing hormone receptor (Homo sapiens) (P34981 whole entry, looked up): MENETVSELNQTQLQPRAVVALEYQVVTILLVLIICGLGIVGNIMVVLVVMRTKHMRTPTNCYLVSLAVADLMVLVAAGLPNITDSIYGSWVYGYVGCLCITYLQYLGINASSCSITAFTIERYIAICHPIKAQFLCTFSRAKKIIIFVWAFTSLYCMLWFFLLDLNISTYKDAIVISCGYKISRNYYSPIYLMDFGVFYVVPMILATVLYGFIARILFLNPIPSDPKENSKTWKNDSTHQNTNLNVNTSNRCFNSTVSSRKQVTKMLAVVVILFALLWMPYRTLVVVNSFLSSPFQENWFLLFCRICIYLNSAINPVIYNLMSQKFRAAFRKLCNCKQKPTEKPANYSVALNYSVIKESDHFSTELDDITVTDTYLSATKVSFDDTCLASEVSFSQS
Summary of the method: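 TRHR-expressing HEK293 cells were seeded, cultured 18 h at 37 °C, then loaded with calcium dye for 2 h. Compounds were pre-incubated 5 min at room temperature before 1 nM TRH (final) was added, and kinetic fluorescence was recorded for 3 min.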

[17] = molecular target: Thyrotropin-releasing hormone receptor (Homo sapiens) (UniProt P34981); test: qHTS assay to identify small molecule agonists of the thyrotropin-releasing hormone receptor (TRHR) signaling pathway (AID 1346891; calls by dose curve; further: series mostly up to about 58 µM)
Summary of the method: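 Intracellular calcium rise, read as fluorescence every second for 3 min, served as the agonist signal in dye-loaded HEK293 cells expressing TRHR; each compound ran at 15 concentrations in triplicate.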

[18] = molecular target: Androgen receptor (Homo sapiens) (UniProt P10275); test: qHTS assay to identify small molecule agonists of the androgen receptor (AR) signaling pathway in the presence of an antagonist (AID 1259381; calls by dose curve; further: nearly all actives have a fitted effect of over 15% in size)
Sequence of Androgen receptor (Homo sapiens) (P10275 whole entry, looked up): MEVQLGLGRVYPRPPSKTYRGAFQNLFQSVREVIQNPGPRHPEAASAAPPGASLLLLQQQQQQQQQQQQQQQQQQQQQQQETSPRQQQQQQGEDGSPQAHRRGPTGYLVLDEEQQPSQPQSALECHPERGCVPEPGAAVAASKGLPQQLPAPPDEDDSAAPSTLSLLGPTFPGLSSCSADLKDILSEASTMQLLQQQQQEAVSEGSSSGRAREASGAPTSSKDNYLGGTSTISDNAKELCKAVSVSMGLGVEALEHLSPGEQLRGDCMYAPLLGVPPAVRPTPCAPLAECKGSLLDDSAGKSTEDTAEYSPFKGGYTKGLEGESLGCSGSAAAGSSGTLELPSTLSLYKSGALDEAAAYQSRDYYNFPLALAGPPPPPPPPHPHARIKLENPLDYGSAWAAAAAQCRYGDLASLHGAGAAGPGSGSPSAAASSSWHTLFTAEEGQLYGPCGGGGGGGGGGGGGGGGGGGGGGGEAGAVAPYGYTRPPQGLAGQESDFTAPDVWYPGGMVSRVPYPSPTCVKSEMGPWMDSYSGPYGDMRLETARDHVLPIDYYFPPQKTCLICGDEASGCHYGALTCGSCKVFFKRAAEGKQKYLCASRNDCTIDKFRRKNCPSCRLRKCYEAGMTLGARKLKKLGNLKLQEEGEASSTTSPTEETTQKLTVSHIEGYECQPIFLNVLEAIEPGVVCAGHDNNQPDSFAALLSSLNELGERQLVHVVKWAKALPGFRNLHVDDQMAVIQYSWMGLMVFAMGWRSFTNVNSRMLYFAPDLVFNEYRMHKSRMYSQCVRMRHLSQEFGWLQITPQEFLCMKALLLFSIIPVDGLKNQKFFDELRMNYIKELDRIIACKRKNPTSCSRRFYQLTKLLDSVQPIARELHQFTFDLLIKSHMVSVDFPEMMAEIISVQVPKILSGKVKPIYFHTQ
Summary of the method: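 MDA-kb2 human breast carcinoma cells carrying an MMTV-luciferase reporter (AR- and GR-responsive) were treated with compounds at 15 concentrations plus 3.0uM final nilutamide for 16hr at 37C without CO2; luminescence was read after ONE-Glo addition.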

[19] = qHTS assay to identify small molecule agonists of the TGF-beta/Smad signaling pathway - cell viability counter screen (AID 1346829); further: top concentration of the series differs between compounds; nearly all actives have a fitted effect of over 45% in size
Summary of the method: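 CellTiter-Glo luminescence readout; SBE-bla HEK 293T cells, overnight plating, compound 5 hr at 37 C/5% CO2, then bla substrate 2 hr RT, then CellTiter-Glo 30 min RT.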

[20] = molecular target: Estrogen receptor (Homo sapiens) (UniProt P03372); test: qHTS assay to identify small molecule agonists of the estrogen receptor alpha (ER-alpha) signaling pathway in the presence of an antagonist (AID 1259383; calls by dose curve; further: top concentration of the series differs between compounds; nearly all actives have a fitted effect of over 15% in size)
Sequence of Estrogen receptor (Homo sapiens) (P03372 whole entry, looked up): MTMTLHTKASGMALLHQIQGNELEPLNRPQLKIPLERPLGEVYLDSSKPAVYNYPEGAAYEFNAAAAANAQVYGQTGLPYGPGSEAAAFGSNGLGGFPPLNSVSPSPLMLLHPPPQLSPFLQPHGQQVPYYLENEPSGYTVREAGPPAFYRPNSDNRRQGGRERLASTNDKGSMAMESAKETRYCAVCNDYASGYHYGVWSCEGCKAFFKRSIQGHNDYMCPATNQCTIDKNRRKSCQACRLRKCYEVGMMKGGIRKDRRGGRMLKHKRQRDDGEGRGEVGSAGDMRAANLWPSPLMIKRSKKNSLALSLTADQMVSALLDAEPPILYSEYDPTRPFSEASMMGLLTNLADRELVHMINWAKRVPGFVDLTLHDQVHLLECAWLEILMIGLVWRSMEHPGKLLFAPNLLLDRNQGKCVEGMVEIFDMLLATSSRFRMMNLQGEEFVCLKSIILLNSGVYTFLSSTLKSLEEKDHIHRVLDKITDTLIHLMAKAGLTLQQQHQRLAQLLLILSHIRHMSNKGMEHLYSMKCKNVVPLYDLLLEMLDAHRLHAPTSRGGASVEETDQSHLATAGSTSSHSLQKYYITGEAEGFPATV
Summary of the method: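 VM7Luc4E2 cells (endogenous full-length ER-alpha, 4×ERE-luciferase) were precultured 5 days in phenol red-free medium with 10% charcoal-stripped FBS, given 10.0nM ICI-182,780 (final), then treated with compounds at 15 concentrations for 22hr at 37C; luminescence read with ONE-Glo.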

Measured: Potency

CCOP(=S)(OCC)OC(Cl)C(Cl)(Cl)Cl (stereo unspecified)
inactive: [1] | [2] | [3] | [4] | [5] | [6] | [7] | [8] | [9] | [10] | [11] | [12]

CCN
inactive: [1] | [2] | [3] | [4] | [13] | [5] | [14] | [6] | [7] | [8] | [9] | [10] | [11] | [15] | [16] | [17] | [12]

COc1cccc(C(=O)CCN[C@@H](C)[C@H](O)c2ccccc2)c1
active: [12] 29.8 µM
inactive: [1] | [2] | [4] | [18] | [5] | [14] | [6] | [7] | [8] | [11] | [19] | [15] | [16] | [17]

COC(=O)N(C(=O)N1COC2(C(=O)OC)Cc3cc(Cl)ccc3C2=N1)c1ccc(OC(F)(F)F)cc1 (stereo unspecified)
inactive: [1] | [2] | [3] | [18] | [13] | [20] | [5] | [14] | [6] | [7] | [9] | [10] | [11] | [19] | [15] | [12]

CC(Cc1ccc(C(C)(C)C)cc1)CN1C[C@@H](C)O[C@@H](C)C1 (stereo partly specified)
inactive: [1] | [2] | [3] | [4] | [5] | [6] | [8] | [11] | [15] | [12]

Cc1cc(C)cc(OP(=O)(Oc2cc(C)cc(C)c2)Oc2cc(C)cc(C)c2)c1
inactive: [1] | [2] | [3] | [4] | [20] | [5] | [14] | [6] | [7] | [9] | [11] | [19] | [15] | [12]

COc1ccc(/C(=C/C(=O)N2CCOCC2)c2ccc(Cl)cc2)cc1OC
inactive: [1] | [2] | [3] | [18] | [5] | [14] | [6] | [7] | [9] | [10] | [11] | [19] | [15] | [16] | [17] | [12]

CC1(C)[C@H](C(=O)O[C@H](C#N)c2cccc(Oc3ccccc3)c2)[C@@H]1/C=C(\Cl)C(F)(F)F
inactive: [1] | [2] | [3] | [4] | [13] | [5] | [14] | [6] | [7] | [9] | [10] | [11] | [19] | [16] | [17] | [12]
